Assay results from PubChem BioAssay (EPA / NIEHS).
Active and inactive are the calls of the source. How the source made its calls: active means hit-call score of the fitted dose curve at least 0.9, where 1 is the maximum; inactive means score below 0.9.

Test: BSK_hDFCGF_SRB: Viability Assessment in the BioMAP Diversity Plus: hDFCGF Assay (AID 2283061)
Conditions: primary human foreskin fibroblasts
Protocol: BSK_hDFCGF is a cell-based, multiplexed-readout assay that uses foreskin fibroblast, a human skin primary cell, with measurements taken at 24 hours after chemical dosing in a 96-well plate.BSK_hDFCGF_SRB is an assay component measured in the BSK_hDFCGF assay. It measures 0.1% sulforhodamine related to cell death using Sulforhodamine staining technology.Data from the assay component BSK_hDFCGF_SRB was analyzed into 1 assay endpoint. This assay endpoint, BSK_hDFCGF_SRB, was analyzed with bidirectional fitting relative to DMSO as the negative control and baseline of activity. Using a type of viability reporter, gain or loss-of-signal activity can be used to understand changes in the signaling. Furthermore, this assay endpoint can be referred to as a primary readout, because this assay has produced multiple assay endpoints where this one serves a signaling function. To generalize the intended target to other relatable targets, this assay endpoint is annotated to the cell morphology intended target family, where the subfamily is cell conformation.
The levels of cell surface (or secreted, indicated by the prefix "s") biomarker endpoints were measured by ELISA. Overt cytotoxicity to cells in confluent adherent cultures (all systems other than the BT system) was assessed by measuring total protein levels using sulforhodamine B (SRB) staining in parallel cultures at the time of biomarker measurements, indicated as SRB endpoints. For proliferation assays for adherent cell types, individual cell types are cultured at sub-confluence and relative cell numbers quantified by SRB staining at time points optimized for each system (48 h: 3C and CASM3C systems; 72 h: BT and HDF3CGF systems; 96 h: SAg system). SRB was performed by staining cells with 0.1% SRB after fixation with 10% TCA and reading wells at 560 nm.Viability and proliferation of PBMC (T cells) was quantified by Alamar Blue reduction for the SAg and BT systems. For PBMC viability (referred to as PBMC Cytotoxicity within the assay endpoint names), cells were plated (75,000/well in a 96-well plate) and then chemical samples added for 1 h before addition of activators, SEB and TSST-1 (20 ng/mL final concentration each). Cells were incubated for 90 h. Then, Alamar Blue (20 uL/well) (Invitrogen, Cat DAL1100) was added for 6 h, and the plates were read with a fluorescence microplate reader at 546/580 nm (excitation/emission). For PBMC proliferation, cells were plated and activated as above but incubated for only 16 h prior to addition of Alamar Blue. Plates were read after 6 h.

Row | Compound | outcome | AC50
1 | CCOCCO | inactive | –
2 | CCCCCCCCCCCCCCCO | inactive | –
3 | CCNc1ccccc1 | inactive | –
4 | On1ccccc1=S | – | 1.74 µM (active)
5 | CC(C)CC(C)(O)C#CC(C)(O)CC(C)C (stereo not given) | inactive | –
6 | O=C(O)CCN(C1(C(=O)NO)CCCC1)S(=O)(=O)c1ccc(Oc2ccc(F)cc2)cc1 | inactive | –
7 | CC(C)=CCCC(C)=CC=O | inactive | –
8 | CCCCCCCCCCCCc1ccccc1 | inactive | –
9 | Cn1c(=O)cc(Oc2ccc(F)cc2F)c2cnc(NCC(C)(C)O)nc21 | inactive | –
10 | O=C(CCCCCCCCc1cccnc1)N1CCC(C=C(c2ccccc2)c2ccccc2)CC1 | – | 7.83 µM (active)
11 | CCOc1cccc(-n2cc(C(=O)N3CCN(c4cc(C(=O)O)c5ccccc5c4)CC3)nc2-c2ccc(C)cc2)c1 | – | 6.49 µM (active)
12 | NC(=O)NO | inactive | –
13 | O=C(O)c1cccc(N(Cc2cccnc2)c2ccc(OC(F)F)c(OC(F)F)c2)c1 | inactive | –
14 | CCOC(=O)c1ccc(C2CCC(NC[C@H](O)COc3ccc(O)c(NS(C)(=O)=O)c3)CC2)cc1 (stereo not given in full) | – | 5.64 µM (active)
15 | Cn1cnc([N+](=O)[O-])c1Sc1ncnc2nc[nH]c12 | inactive | –
16 | O=C1OC(=O)C2C3C=CC(C3)C12 (stereo not given) | inactive | –
17 | C1=CCCC=CCCC=CCC1 | inactive | –
18 | CC(C)CCO | inactive | –
19 | COC(=O)CC(=O)OC | inactive | –
20 | Cn1c(=O)c2c(ncn2C)n(C)c1=O | inactive | –

Row | Compound | outcome | AC50
21 | O=C1CCCCCN1 | inactive | –
22 | COC(=O)c1c(Cl)c(Cl)c(C(=O)OC)c(Cl)c1Cl | inactive | –
23 | Fc1ccccc1[C@@H](F)COC1CCC(Nc2ncnc3[nH]ncc23)CC1 (stereo not given in full) | inactive | –
24 | O=c1n(CC2CO2)c(=O)n(CC2CO2)c(=O)n1CC1CO1 (stereo not given) | inactive | –
25 | CNCc1ccc(NC(=O)c2c[nH]c3c2C(=O)CCC3)cc1 | inactive | –
26 | CC(=O)OCCC(C)C | inactive | –
27 | CCCCC(CC)COC(=O)c1ccc(C(=O)OCC(CC)CCCC)cc1 (stereo not given) | inactive | –
28 | Nc1ccc(Nc2ccccc2)cc1 | inactive | –
29 | CN(C)c1ccc(Cc2ccc(N(C)C)cc2)cc1 | inactive | –
30 | CC(=O)OC[C@H]1O[C@@](COC(C)=O)(O[C@H]2O[C@H](COC(C)=O)[C@@H](OC(C)=O)[C@H](OC(C)=O)[C@H]2OC(C)=O)[C@@H](OC(C)=O)[C@@H]1OC(C)=O | inactive | –
31 | CC/C(=C\C(=N/O)C(N)=O)C(C)[N+](=O)[O-] (stereo not given) | inactive | –
32 | Clc1nc(Cl)c(Cl)c(Cl)c1Cl | inactive | –
33 | C=CCCCCCCCCC(=O)O | inactive | –
34 | CCCC(=O)OCC | inactive | –
35 | O=C(O)c1cccc(Oc2ccccc2)c1 | inactive | –
36 | CCc1cc(SCc2sc(-c3ccc(C(F)(F)F)cc3)nc2CN2CCN(c3ccc(OC)cc3)CC2)ccc1OCC(=O)O | – | 2 µM (active)
37 | COc1ccc(/C=C/S(=O)(=O)NC(=O)c2ccc(C)cc2Cl)cc1 | inactive | –
38 | O=P(OC(CCl)CCl)(OC(CCl)CCl)OC(CCl)CCl | inactive | –
39 | CC(O)CN(CCN(CC(C)O)CC(C)O)CC(C)O (stereo not given) | inactive | –
40 | COC(=O)c1ccccc1O | inactive | –
